A selection follows.
aSyn 5UTR act = Activators working through SNCA 5'UTR binding (MLPCN). alpha-synuclein 5'UTR reporter, activators screen. activity score, % (tested at 7.5 µM), hits read low. actives 7.1% (n = 300,000). AID 1814; in the data active means activity score below about -60%
The depositor's hits bear a star.

Screening COc1ccc(C(=O)Nc2cccc(C(=O)N/N=C/c3ccc(OC)cc3OC)c2)cc1 returned aSyn 5UTR act 83.2.
Screening O=C(CCC(=O)c1ccc[nH]1)c1ccc(Cl)cc1 returned aSyn 5UTR act -115.8*.
For Cn1cccc1/C=C1\SC(=O)N(c2ccc(O)cc2)C1=O the results were aSyn 5UTR act -143.8*.
`CN(C)CCN(C(=O)c1ccc2c(c1)CCCC2)c1nc2cc3c(cc2s1)OCCO3` gave aSyn 5UTR act -75.0*.
Screening O=C(N/N=C/c1ccccc1F)NC12CC3CC(CC(C3)C1)C2 returned aSyn 5UTR act -114.8*.
Screening Cc1ccc(NC(=O)c2ccc(CSc3nnc(C)s3)cc2)cc1 returned aSyn 5UTR act -75.0*.
For Cc1cccc(N=Nc2cnc(N)s2)c1 the results were aSyn 5UTR act -109.1*.
For Cc1ccsc1/C=N/N1CCN(c2ccccc2)CC1 the results were aSyn 5UTR act -148.0*.
c1ccc(CSc2cc3ccccc3[nH]2)cc1 was read as aSyn 5UTR act -132.3*.
COc1ccc(-c2nc(-c3ccc(Br)o3)no2)cc1OC was read as aSyn 5UTR act -210.5*.
Screening CN(C)c1ccnc2sc(C(=O)c3ccc(Br)cc3)c(N)c12 returned aSyn 5UTR act -85.4*.
Screening N#Cc1cc2c(nc1SCC(=O)N1CCOCC1)CCCCC2 returned aSyn 5UTR act -64.6*.
Screening O=C(NC(=S)Nc1cccnc1Cl)c1ccco1 returned aSyn 5UTR act -61.9*.
CCOC(=O)COc1cccc2c(=O)n(CC(=O)NCc3ccc(F)cc3)ccc12 was read as aSyn 5UTR act 75.2.
`Cc1ccc(-c2cn3cccnc3n2)cc1` gave aSyn 5UTR act -119.5*.
CCc1ccc(C(=O)Nc2cc(C)on2)o1 was read as aSyn 5UTR act -112.1*.
Screening NC(=O)c1ccsc1NC(=O)CCc1ccccc1 returned aSyn 5UTR act -152.6*.
Screening C[n+]1c2n(c3ccccc31)N=C(c1ccccc1)CS2 returned aSyn 5UTR act -67.9*.
Cn1cccc1C(=O)C(=O)Nc1ccccc1 was read as aSyn 5UTR act -112.2*.
Cc1cc(/C=N/NC(=O)c2cccs2)c(C)n1-c1cnccn1 was read as aSyn 5UTR act -169.6*.
For CC(C)(C)NC(=O)CSc1nc(-c2ccc(F)cc2)cs1 the results were aSyn 5UTR act -180.8*.
Screening Cc1cccc(N2C(=O)c3cccc4c(N5CCCCC5)c([N+](=O)[O-])cc(c34)C2=O)c1C returned aSyn 5UTR act 61.7.
`CC(=O)Nc1cccc(-c2nc3ccc(NC(C)=O)cc3s2)c1` gave aSyn 5UTR act -133.1*.
Screening Oc1cccc(NC(=S)N=Nc2c(O)[nH]c3ccccc23)c1 returned aSyn 5UTR act -158.2*.
O=C(NCc1cccs1)c1csc2ccccc12 was read as aSyn 5UTR act -61.7*.
c1ccc(-c2nc(-c3cccnc3)n[nH]2)cc1 was read as aSyn 5UTR act -85.4*.
`O=c1[nH]c(=O)c2nc3c4ccccc4c4ccccc4c3nc2[nH]1` gave aSyn 5UTR act -69.8*.
CC(=O)n1nc(-c2ccccc2)nc1NCc1ccc(N(C)C)cc1 was read as aSyn 5UTR act -131.5*.
For Cc1csc(SCC(=O)c2c(N)n(C)c(=O)n(C)c2=O)n1 the results were aSyn 5UTR act -118.0*.
Screening O=C(N/N=C/c1ccc(Cl)cc1Cl)c1cccc(F)c1 returned aSyn 5UTR act -212.5*.
For COC(=O)c1ccc(CN2C(=O)NC3(CCC(C)CC3)C2=O)cc1 (stereo not drawn) the results were aSyn 5UTR act -70.0*.
COCCSc1nnc(NC(=O)c2ccc3c(c2)OCO3)s1 was read as aSyn 5UTR act -118.2*.
For CCc1cc2c(=O)n3c(nc2s1)-c1[nH]c2ccc(OC)cc2c1CC3 the results were aSyn 5UTR act -103.0*.
COCC(=O)Nc1c(C(=O)Nc2ccc3c(c2)OCCO3)oc2ccccc12 was read as aSyn 5UTR act -72.2*.
`COc1cccc(-c2cc(C(=O)Nc3ccccc3SC)no2)c1` gave aSyn 5UTR act -141.1*.
For O=c1[nH]c(-c2ccccn2)nc2ccccc12 the results were aSyn 5UTR act -96.3*.
COc1ccc(/C=C/C(=O)c2ccc([N+](=O)[O-])o2)cc1OC was read as aSyn 5UTR act 61.0.
Screening Cc1noc(/C=C/c2ccc(-c3ccccc3Cl)o2)c1[N+](=O)[O-] returned aSyn 5UTR act -62.6*.
Screening CC(C)Cc1cc(C(=O)Nc2ccc(F)cc2F)no1 returned aSyn 5UTR act -138.6*.
For CC(=O)NC(=S)Nc1sc2c(c1C(N)=O)CCC(C)C2 (stereo not drawn) the results were aSyn 5UTR act -83.3*.
`CN1C(=O)CSc2ccc(NC(=O)Nc3ccccn3)cc21` gave aSyn 5UTR act -115.6*.
`COc1cccc(OCc2cc(C(=O)NC(C)c3cnn(C)c3C)no2)c1` (stereo not drawn) gave aSyn 5UTR act -77.4*.
Screening COc1ccc(C(=O)NCC(=O)N/N=C/C(C)=C/c2ccco2)cc1OC returned aSyn 5UTR act -62.3*.
CCCCOC(=O)c1ccc(NC(=O)/C=C/c2cccs2)cc1 was read as aSyn 5UTR act -87.9*.
`N#C/C(=C\c1ccc(Cl)cc1)c1nc2ncccc2[nH]1` gave aSyn 5UTR act -94.3*.
`Cc1nnn(-c2nonc2N)c1C(=O)N/N=C/c1ccccc1O` gave aSyn 5UTR act 67.8.
Screening CCN=c1scc(-c2ccco2)n1/N=C/c1ccc(OC)c(O)c1 returned aSyn 5UTR act -228.4*.
Screening COc1ncnc2sc(-c3ccccc3)cc12 returned aSyn 5UTR act -168.0*.
COc1cccc(/C=C2\SC(N3CCCC(C)C3)=NC2=O)c1OC (stereo not drawn) was read as aSyn 5UTR act -99.9*.
Cc1ccc(OCC(=O)Nc2ccccc2F)cc1C was read as aSyn 5UTR act -178.0*.
`COc1ccc(S(=O)(=O)N2c3ccc(F)cc3CCC2C)cc1` (stereo not drawn) gave aSyn 5UTR act 112.2.
`CCOC(=O)c1csc(Nc2nc3ccc(F)cc3s2)n1` gave aSyn 5UTR act -81.6*.
Cc1cc(C)n(CCc2nc(-c3ccc(-c4ccccc4)cc3)cs2)n1 was read as aSyn 5UTR act -71.3*.
For Cc1ccc(NC(=O)C2Cc3ccccc3O/C2=N\O)cc1C (stereo not drawn) the results were aSyn 5UTR act -127.4*.
For NC(=NCc1ccco1)NC(=O)c1ccc(Cl)cc1 the results were aSyn 5UTR act -127.7*.
For COc1cc(/C=N/NC(=Nc2ccc(C)cc2)c2nc3ccccc3s2)ccc1O the results were aSyn 5UTR act -148.5*.
`CN(C)C(=O)COc1ccc2cc(-c3ccccc3)c(=O)oc2c1` gave aSyn 5UTR act -91.1*.
O=C(Nc1ccc(Cl)cc1F)c1cccc2ccccc12 was read as aSyn 5UTR act -63.3*.
Screening CCOC(=O)c1ccc(NC(=O)COc2ccc(CNC3CCCCC3)cc2OC)cc1 returned aSyn 5UTR act -63.1*.
For Nc1c(-c2ccc(Cl)cc2)cnc2c(-c3ccc(F)cc3)cnn12 the results were aSyn 5UTR act -95.2*.
`CCCC(=O)Nc1ccc(-c2cn3cccnc3n2)cc1` gave aSyn 5UTR act -85.2*.
For Cc1cc(NC(=O)c2ccc(NC(=O)C3CCCO3)cc2)ccc1Br (stereo not drawn) the results were aSyn 5UTR act -120.7*.
`O=c1oc2ccccc2n1CSc1nc2ccccc2s1` gave aSyn 5UTR act -99.2*.
`CCCC(=O)N1CCN(c2nc3ccc(Br)cc3s2)CC1` gave aSyn 5UTR act -141.5*.
For Cc1cccc(/C(N)=N/OC(=O)c2ccco2)c1 the results were aSyn 5UTR act -108.8*.
`Cc1cccc(OCC(=O)N2CCC(c3ccccc3)C2)c1` (stereo not drawn) gave aSyn 5UTR act -158.3*.
